Measured values as given in PubChem BioAssay (Tox21).
Inconclusive results are not listed. A call without a number means that no potency is given here. Activity calls are given as the source filed them. Unless noted, calls come from the whole dose curve; as a rule, active = well fitted curve in the direction sought with a large enough effect in the repeat runs; inconclusive = weak or mixed curves; inactive = no such curve, though single readings can be large; an effect the other way counts as inactive or inconclusive.

Key:
[1] = qHTS assay to identify small molecule agonists of the RXR signaling pathway - cell viability counter screen (AID 1159529);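 note: HEK 293T cells carrying an RXR-alpha UAS beta-lactamase reporter; nearly all actives have a fitted effect of over 50% in size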
Outline: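 In this parallel viability measure, GeneBLAzer RXR-alpha HEK 293T cells (2% charcoal-stripped FBS) were given a 5 hr preincubation, treated with compounds 16 hr at 37 C, and read by CellTiter-Glo luminescence.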

[2] = qHTS assay to identify small molecule antagonists of the retinoid acid receptor (RAR) signaling pathway - cell viability counter screen (AID 1159551); note: nearly all actives have a fitted effect of over 35% in size
Outline: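 Cells (C3RL4) are plated, incubated overnight, dosed with compound in DMSO, then given retinol at 1 uM final. After 6 h at 37 C, CellTiter-Glo is added and luminescence read following 30 min at room temperature.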

[3] = qHTS assay to identify small molecule antagonists of the retinoic acid receptor (RAR) signaling pathway (AID 1159552; note: nearly all actives have a fitted effect of over 50% in size; note: potency is the fitted concentration of half-maximal effect)
Outline: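 C3RL4 RARE-luc cells, overnight plating; retinol 1 uM final added right after compound; 6 hr 37 C; luciferase read at 30 min RT.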

[4] = qHTS assay to identify small molecule agonists of the retinoic acid receptor (RAR) signaling pathway (AID 1159553); settings: C3RL4 RARE luciferase reporter, agonist, 6 h; activation: at 73.3 µM (top of the series) unless noted
Outline: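 Seed C3RL4 reporter cells at 1,000 per well and incubate overnight at 37 C. Add compounds in DMSO, incubate 6 hr. Add luciferase reagent, wait 30 min at room temperature, read luminescence.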

[5] = qHTS assay to identify small molecule antagonists of the estrogen related receptor (ERR) signaling pathway from Tox21 library - cell viability counter screen (AID 1224834); note: nearly all actives have a fitted effect of over 30% in size; note: potency is the fitted concentration of half-maximal effect
Outline: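 ERR cells, 2,000/well; 6 h settle at 37 C/5% CO2; pin-tool compound transfer in DMSO; 17.5 h at 37 C; CellTiter-Fluor, 30 min; fluorescence intensity.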

[6] = biological target: Luciferin 4-monooxygenase (Photinus pyralis) (UniProt P08659); test: qHTS assay to identify small molecule inhibitors of firefly luciferase (AID 1224835); note: nearly all actives have a fitted effect of over 25% in size; note: potency is the fitted concentration of half-maximal effect
Luciferin 4-monooxygenase (Photinus pyralis), sequence (P08659 whole entry, looked up): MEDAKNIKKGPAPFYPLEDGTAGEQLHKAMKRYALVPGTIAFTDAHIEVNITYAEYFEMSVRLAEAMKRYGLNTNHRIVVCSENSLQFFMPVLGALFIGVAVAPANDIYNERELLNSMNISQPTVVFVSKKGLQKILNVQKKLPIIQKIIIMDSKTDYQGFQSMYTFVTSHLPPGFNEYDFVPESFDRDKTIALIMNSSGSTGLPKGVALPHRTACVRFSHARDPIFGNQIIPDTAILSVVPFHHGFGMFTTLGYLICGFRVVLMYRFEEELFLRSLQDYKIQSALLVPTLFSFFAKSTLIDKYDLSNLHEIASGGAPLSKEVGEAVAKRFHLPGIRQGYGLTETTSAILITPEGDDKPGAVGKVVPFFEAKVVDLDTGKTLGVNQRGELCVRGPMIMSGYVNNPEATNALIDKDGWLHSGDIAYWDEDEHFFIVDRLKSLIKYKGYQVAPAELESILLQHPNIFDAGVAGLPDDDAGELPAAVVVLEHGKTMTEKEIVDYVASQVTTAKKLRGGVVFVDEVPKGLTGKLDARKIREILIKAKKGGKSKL
Outline: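 Biochemical qHTS: compounds run as interplate titrations against purified firefly enzyme, with D-luciferin and ATP each at its KM concentration. Light output recorded by CCD imaging.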

[7] = qHTS assay to identify small molecule agonists of the constitutive androstane receptor (CAR) signaling pathway - cell viability counter screen (AID 1224836); note: nearly all actives have a fitted effect of over 45% in size; note: potency is the fitted concentration of half-maximal effect
Outline: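 Using CellTiter-Fluor, viability of HepG2 cells harbouring hCAR and CYP2B6-2.2kb was measured following 23 h incubation with a 15-concentration compound series plus PK11195 (0.75 uM final).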

[8] = qHTS assay to identify small molecule antagonists of the constitutive androstane receptor (CAR) signaling pathway - cell viability counter screen (AID 1224837); note: nearly all actives have a fitted effect of over 45% in size
Outline: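 Viability was measured with CellTiter-Fluor in a HepG2 line carrying stably transfected hCAR and a CYP2B6-2.2kb construct. Cells were exposed for 23 hr at 37 C to 15 compound concentrations with 50 nM CITCO as agonist.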

[9] = biological target: Nuclear receptor subfamily 1 group I member 3 (Homo sapiens) (UniProt Q14994); test: qHTS assay to identify small molecule antagonists of the constitutive androstane receptor (CAR) signaling pathway (AID 1224838);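 note: HepG2 cells stably expressing hCAR with CYP2B6 luciferase reporter stimulated by CITCO; nearly all actives have a fitted effect of over 40% in size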
Nuclear receptor subfamily 1 group I member 3 (Homo sapiens), sequence (Q14994 whole entry, looked up): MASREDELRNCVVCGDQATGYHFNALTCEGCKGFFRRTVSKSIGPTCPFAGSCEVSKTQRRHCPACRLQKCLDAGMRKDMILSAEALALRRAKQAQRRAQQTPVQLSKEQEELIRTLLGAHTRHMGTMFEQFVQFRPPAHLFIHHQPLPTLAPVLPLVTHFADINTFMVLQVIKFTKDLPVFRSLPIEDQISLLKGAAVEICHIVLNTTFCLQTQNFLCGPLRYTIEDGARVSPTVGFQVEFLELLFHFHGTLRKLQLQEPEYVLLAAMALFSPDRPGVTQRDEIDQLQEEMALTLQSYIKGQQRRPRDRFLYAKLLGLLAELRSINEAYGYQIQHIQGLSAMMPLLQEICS
Outline: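 Antagonist mode used CITCO at a final 50 nM to activate CAR in human hepatoma HepG2 cells carrying stable hCAR and a 2.2 kb CYP2B6 promoter-luciferase construct. Compounds were tested at 15 concentrations over 24 h, with luminescence as the end point.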

[10] = biological target: Nuclear receptor subfamily 1 group I member 3 (Homo sapiens) (UniProt Q14994); test: qHTS assay to identify small molecule agonists of the constitutive androstane receptor (CAR) signaling pathway (AID 1224839); note: nearly all actives have a fitted effect of over 15% in size
Outline: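 Double-stable HepG2 cells (hCAR, CYP2B6-2.2kb) seeded 4 h before compound addition. Exposure 24 h with 0.75 uM PK11195 final. Luciferase detected by ONE-Glo.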

[11] = qHTS assay to identify small molecule antagonists of the estrogen related receptor signaling pathway with the pleiotropic PPARgamma coactivator (PGC) from Tox21 10K library - cell viability counter screen (AID 1224840; active = well fitted cell-killing curve with a large enough effect in the repeat runs, not every such curve was filed as active; note: nearly all actives have a fitted effect of over 40% in size)
Outline: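 Multiplexed viability counter screen in the PGC/ERR cell line: cells treated with DMSO-dissolved compounds for 17.5 hours at 37 C, then viability measured as CellTiter-Fluor fluorescence.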

[12] = biological target: Thyrotropin receptor (Homo sapiens) (UniProt P16473); test: qHTS assay to identify small molecule agonists of the thyroid stimulating hormone receptor (TSHR) signaling pathway (AID 1224843; calls by dose curve; note: nearly all actives have a fitted effect of over 45% in size)
Thyrotropin receptor (Homo sapiens), sequence (P16473 whole entry, looked up): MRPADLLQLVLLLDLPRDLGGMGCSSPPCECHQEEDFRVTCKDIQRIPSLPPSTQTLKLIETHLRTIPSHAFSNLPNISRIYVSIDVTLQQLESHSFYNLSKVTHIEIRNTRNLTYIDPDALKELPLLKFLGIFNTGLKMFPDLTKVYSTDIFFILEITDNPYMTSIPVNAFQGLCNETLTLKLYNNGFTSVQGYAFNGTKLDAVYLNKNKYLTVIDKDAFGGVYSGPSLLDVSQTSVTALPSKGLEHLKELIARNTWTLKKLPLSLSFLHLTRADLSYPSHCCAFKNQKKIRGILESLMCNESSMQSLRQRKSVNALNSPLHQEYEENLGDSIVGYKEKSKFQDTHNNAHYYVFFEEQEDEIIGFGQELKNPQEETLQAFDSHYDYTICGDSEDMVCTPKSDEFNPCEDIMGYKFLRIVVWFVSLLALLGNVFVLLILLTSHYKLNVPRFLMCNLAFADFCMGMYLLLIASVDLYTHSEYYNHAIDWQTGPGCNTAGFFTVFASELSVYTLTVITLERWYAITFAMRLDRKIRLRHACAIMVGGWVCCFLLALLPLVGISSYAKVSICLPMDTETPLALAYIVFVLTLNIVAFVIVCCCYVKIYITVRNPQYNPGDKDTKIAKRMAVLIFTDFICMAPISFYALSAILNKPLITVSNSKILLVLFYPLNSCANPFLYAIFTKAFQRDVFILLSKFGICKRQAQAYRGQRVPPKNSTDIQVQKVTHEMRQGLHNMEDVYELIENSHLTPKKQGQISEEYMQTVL
Outline: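 Agonist-mode screen: TSHR HEK293 cells received test chemicals for half an hour at room temperature, then HTRF cAMP detection reagents for one hour prior to fluorescence measurement. Each chemical ran as a 15-concentration series, triplicated.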

[13] = qHTS assay to identify small molecule antagonists of the estrogen related receptor signaling pathway with the pleiotropic PPARgamma coactivator (PGC) from Tox21 10K library (AID 1224841; call rule not given here; note: actives are mostly falling curves and most rising ones were filed inactive; nearly all actives have a fitted effect of over 50% in size)
Outline: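 Steps: plate 2,000 PGC/ERR cells per well; incubate 6 h at 37 C with 5% CO2; transfer compounds from DMSO stocks by pin tool; incubate 18 h at 37 C; add One-Glo; measure luminescence 30 min later.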

[14] = qHTS assay to identify small molecule agonists of the estrogen related receptor signaling pathway with the pleiotropic PPARgamma coactivator (PGC) from Tox21 10K library (AID 1224842); note: nearly all actives have a fitted effect of over 15% in size
Outline: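 PGC/ERR reporter cell line, 2,000 cells per well, incubated 6 h at 37 C before 23 nL compound in DMSO was added. After 18 h at 37 C, One-Glo luminescence read following 30 min at room temperature.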

[15] = qHTS assay to identify small molecule antagonists of the estrogen related receptor (ERR) signaling pathway - cell viability counter screen (AID 1224818)
Outline: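 ERR cells, 2,000/well; 6 h settle at 37 C/5% CO2; compound pin transfer (DMSO); 17.5 h at 37 C; CellTiter-Fluor, 30 min, fluorescence read.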

[16] = qHTS assay to identify small molecule antagonists of the estrogen related receptor signaling pathway with the pleiotropic PPARgamma coactivator (PGC) cell viability counter screen (AID 1224822;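 note: viability read after 17.5 h compound exposure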)
Outline: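 Multiplexed viability counter screen run in PGC/ERR cells treated with compounds for 17.5 h at 37 C; live-cell protease signal measured by CellTiter-Fluor fluorescence.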

SMILES	Potency [1]	Potency [2]	Potency [3]	Potency [4]	Potency [5]	Potency [6]	Potency [7]	Potency [8]	Potency [9]	Potency [10]	Potency [11]	Potency [12]	Potency [13]	Potency [14]	outcome [15]	Potency [16]	activation [4]
CCc1cccc(CC)c1NC(=O)CN(CC(=O)O)CC(=O)O	inactive	inactive	inactive	inactive	inactive	inactive	inactive	inactive	inactive	inactive	inactive	inactive					
Cc1c(F)c(N2CCNC(C)C2)cc2c1c(=O)c(C(=O)O)cn2C1CC1 (centres undefined)	inactive	inactive	inactive	inactive	inactive	inactive	inactive	inactive	inactive	inactive	inactive	inactive	inactive	inactive			
CC(C(=O)O)c1ccc2c(c1)[nH]c1ccc(Cl)cc12 (centres undefined)	inactive	inactive	inactive	inactive	inactive	34.7 µM (active)	inactive	inactive	inactive	inactive	inactive	inactive					
C#C[C@]1(O)CC[C@H]2[C@@H]3[C@H](C)CC4=C(CCC(=O)C4)[C@H]3CC[C@@]21C	inactive	inactive	29.8 µM (active)	inactive	inactive	inactive	inactive	inactive	inactive	inactive	inactive			inactive			
CC1(C)CC(O)CC(C)(C)N1	inactive	inactive	inactive	inactive	inactive	inactive	inactive	inactive	inactive	inactive	inactive	inactive					
CCCCCCCCCCC[C@@H](C[C@@H]1OC(=O)[C@H]1CCCCCC)OC(=O)[C@H](CC(C)C)NC=O	inactive	inactive	inactive	inactive	inactive	inactive	inactive	inactive	inactive	inactive	inactive	inactive					
CN(C)Cc1ccccc1O	inactive	inactive	inactive	inactive	inactive	inactive	inactive	inactive	inactive	inactive	inactive	inactive	inactive				
Cc1cccc2cccnc12	inactive	inactive	inactive	inactive	inactive	inactive	inactive	inactive	inactive	inactive	inactive	inactive	inactive				
CCCCOC(=O)CC	inactive	inactive	inactive	inactive	inactive	inactive	inactive	inactive	inactive	inactive	inactive	inactive					
c1cnccn1	inactive	inactive	inactive	inactive	inactive	inactive	inactive	inactive	inactive	inactive	inactive	inactive					
CCO[Si](OCC)(OCC)OCC	inactive	inactive	inactive	inactive	inactive	inactive	inactive	inactive	inactive	inactive	inactive	inactive					
OC[C@@H](O)[C@@H](O)CO	inactive	inactive	inactive	inactive	inactive	inactive	inactive	inactive	inactive	inactive	inactive	inactive	inactive	inactive			
Cc1ccc(C(=O)O)cc1	inactive	inactive	inactive	inactive	inactive	inactive	inactive	inactive	inactive	inactive	inactive	inactive	inactive	inactive			
CC(CCc1ccccc1)NCC(O)c1ccc(O)c(C(N)=O)c1 (centres undefined)	inactive	inactive	inactive	inactive	27.3 µM (active)	inactive	30.6 µM (active)		inactive	inactive	inactive				inactive	inactive	
CC(C)(C)NSc1nc2ccccc2s1	inactive	inactive	inactive		inactive	18.1 µM (active)	inactive	inactive	inactive	inactive	inactive	inactive					7.05% [at 94.8 µM] (active)
CCOC(=O)NNc1ccc(N(CC)CC(C)O)nn1 (centres undefined)	inactive	inactive	inactive	inactive	inactive	inactive	inactive	inactive	inactive	inactive	inactive	inactive	inactive				
COC1=C(OC)C(=O)C(CCCCCCCCCCO)=C(C)C1=O	inactive	inactive	inactive	inactive	23.7 µM (active)	inactive	inactive	inactive	inactive	inactive	inactive						
C=C(C)c1cccc(C(=C)C)c1	inactive	inactive	inactive	inactive	inactive	inactive	inactive	inactive	inactive	inactive	inactive	inactive					
Cc1cc(-n2nc3ccc(Cl)cc3n2)c(O)c(C(C)(C)C)c1	inactive	inactive	inactive	inactive	inactive	inactive	inactive	inactive	inactive	inactive	inactive	inactive	inactive				
CCCCC(CC)COC(=O)CCCCC(=O)OCc1ccccc1 (centres undefined)	inactive	inactive	inactive	inactive	inactive	inactive	inactive	inactive	inactive	inactive	inactive	inactive					
